Data: PubChem BioAssay (EPA / NIEHS)
Calls of active or inactive are those of the source. The calls were made as follows: active = hit-call score of the fitted dose curve at least 0.9, where 1 is the maximum; inactive = score below 0.9.

assay: BSK_IMphg_SRB: Viability Assessment in the BioMAP Diversity Plus: IMphg Assay (AID 2284292); settings: primary human endothelial cells with macrophages;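 also: measured one day after compound addition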
Method: BSK_IMphg is a cell-based, multiplexed-readout assay that uses venular endothelial cells and macrophages, a human vascular primary cell, with measurements taken at 24 hours after chemical dosing in a microplate: 96-well plate.BSK_IMphg_SRB is an assay component measured in the BSK_IMphg assay. It measures […] related to cell death using Sulforhodamine staining technology.Data from the assay component BSK_IMphg_SRB was analyzed at the endpoint, BSK_IMphg_SRB, in the positive analysis fitting direction relative to DMSO as the negative control and baseline of activity. Using a type of viability reporter, gain or loss-of-signal activity can be used to understand protein changes. To generalize the intended target to other relatable targets, this assay endpoint is annotated to the 'cell morphology' intended target family, where the subfamily is 'cell conformation'.
The levels of cell surface (or secreted, indicated by the prefix "s") biomarker endpoints were measured by ELISA. Overt cytotoxicity to cells in confluent adherent cultures (all systems other than the BT system) was assessed by measuring total protein levels using sulforhodamine B (SRB) staining in parallel cultures at the time of biomarker measurements, indicated as SRB endpoints. For proliferation assays for adherent cell types, individual cell types are cultured at sub-confluence and relative cell numbers quantified by SRB staining at time points optimized for each system (48 h: 3C and CASM3C systems; 72 h: BT and HDF3CGF systems; 96 h: SAg system). SRB was performed by staining cells with 0.1% SRB after fixation with 10% TCA and reading wells at 560 nm.Viability and proliferation of PBMC (T cells) was quantified by Alamar Blue reduction for the SAg and BT systems. For PBMC viability (referred to as PBMC Cytotoxicity within the assay endpoint names), cells were plated (75,000/well in a 96-well plate) and then chemical samples added for 1 h before addition of activators, SEB and TSST-1 (20 ng/mL final concentration each). Cells were incubated for 90 h. Then, Alamar Blue (20 uL/well) (Invitrogen, Cat DAL1100) was added for 6 h, and the plates were read with a fluorescence microplate reader at 546/580 nm (excitation/emission). For PBMC proliferation, cells were plated and activated as above but incubated for only 16 h prior to addition of Alamar Blue. Plates were read after 6 h.

SMILES | outcome
FC(F)C(F)(F)COCC1CO1 (stereo not given) | inactive
FC(F)(F)C(F)(F)C(F)(F)C(F)(F)C(F)(F)C(F)(F)I | inactive
O=S(=O)(O)CCC(F)(F)C(F)(F)C(F)(F)C(F)(F)C(F)(F)C(F)(F)F | inactive
C[Si](C)(C)C(F)(F)C(F)(F)C(F)(F)F | inactive
FC(F)(F)COC(OCC(F)(F)F)OCC(F)(F)F | inactive
O=C(Cl)C(F)(F)C(F)(F)C(F)(F)C(=O)Cl | inactive
OC(O)(C(F)C(O)(O)C(F)(F)F)C(F)(F)F | inactive
FC(F)=C(F)C(F)(F)C(F)(F)C(F)(F)C(F)(F)C(F)(F)C(F)(F)F | inactive
NCC(F)(F)C(F)(F)C(F)(F)C(F)(F)F | inactive
OCCC(F)(F)C(F)(F)C(F)(F)C(F)(F)F | inactive
